# Source: PubChem BioAssay (National Center for Advancing Translational Sciences (NCATS))
# Shown are actives, neighbours in structure and some others; about 2.5% of the full set was active somewhere.
# D2 ag-1: human D2 receptor agonism in beta-arrestin assay; AID 624465; activation, % (test concentration not listed); 360,000 compounds, 0.084% hits; DiscoveRx PathHunter D2 beta-arrestin, luminescence, 90 min; 100% = 57 uM dopamine signal; in the data active = activation above about 40%; inconclusive = between about 15% and that limit
# Target sequence (P14416 whole entry, looked up): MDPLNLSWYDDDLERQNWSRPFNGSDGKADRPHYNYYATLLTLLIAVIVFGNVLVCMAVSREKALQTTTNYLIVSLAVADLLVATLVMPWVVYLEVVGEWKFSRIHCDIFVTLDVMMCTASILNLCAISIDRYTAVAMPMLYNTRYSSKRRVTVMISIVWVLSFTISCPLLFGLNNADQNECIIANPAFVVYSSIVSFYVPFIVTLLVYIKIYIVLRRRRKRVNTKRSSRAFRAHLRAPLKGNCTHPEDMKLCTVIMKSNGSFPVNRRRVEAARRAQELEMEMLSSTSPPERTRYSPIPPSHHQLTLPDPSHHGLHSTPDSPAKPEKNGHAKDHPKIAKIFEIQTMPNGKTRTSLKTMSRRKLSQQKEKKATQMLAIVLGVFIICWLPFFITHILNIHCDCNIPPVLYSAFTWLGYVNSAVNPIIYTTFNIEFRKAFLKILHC
#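 Agonist mode: compounds alone added to overnight-plated D2 PathHunter cells for 90 min at 37 C, with 57 uM final dopamine (EC100) defining full response. Beta-arrestin recruitment detected by chemiluminescent reagent, read after 1 h at ambient temperature.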
# D2 ag-2: activates the human D2 dopamine receptor. P14416. activation, % at 2 µM. HEK293 T-REx D2 cells, calcium flux agonist mode. 340,000 compounds, 0.53% hits;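 active = activation over 3 SD above normal in the single-dose calcium agonist read, cut at about 30% in these data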; note: 0% is about no effect
#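 Agonism is scored from calcium flux in a force-coupled, inducible HEK293 cell line expressing D2, read kinetically for 180 s after compound addition against dopamine controls.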
# D2 PAM-1: positive allosteric modulators of human D2 dopamine receptor; P14416; HEK293 T-REx D2, calcium flux, EC20 dopamine potentiation; potentiation, % at 10 µM; 340,000 compounds, 0.34% hits; AID 485347;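 active = potentiation over 3 SD above the plate norm, cut at about 30% in these data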; note: 0% is about no effect
#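 Primary screen. Calcium kinetics in induced HEK293 T-REx D2 cells: compound pre-addition 180 s, EC20 dopamine, 180 s more.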
# D2 antagonist: antagonizes the human D2 dopamine receptor | P14416 | HEK293 TREx D2 cells, calcium flux, dopamine EC80 | inhibition, % at 10 µM | 340,000 compounds, 2% hits | AID 485344; in the data active = inhibition above about 30%; inactive = below that, where a call was filed; note: 0% is about no effect
#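 Overnight-induced (tetracycline, 30 C) HEK293 T-REx cells carrying force-coupled D2 receive a no-wash calcium dye, then compound, then EC80 dopamine at 180 s; signals are read kinetically throughout.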
# D2 PAM-2: potentiates the human D2 dopamine receptor allosterically. P14416. DiscoveRx D2 beta-arrestin cells, luminescence, 90 min; 100% = 57 uM dopamine signal. potentiation, % (test concentration not listed). 360,000 compounds, 0.23% hits. AID 624464; in the data active = potentiation above about 50%; inconclusive = mostly about 30% to 49%
#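 PathHunter D2 cells, attached overnight at 37 deg C, received compound in DMSO plus dopamine at EC20 (50 nM final) for 90 min at 37 deg C. Beta-arrestin recruitment was read as luminescence after 1 h with detection reagent at ambient temperature.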
# Apoferritin bind: binds horse apoferritin like a general anesthetic; P02791; apoferritin/1-aminoanthracene competitive binding, fluorescence; Potency, µM (top dose mostly 77.5 µM), for inactives: top-dose activity change, negative = displacement, actives largely listed as inhibitors; 350,000 compounds, 0.074% hits; AID 485281; active = well fitted inhibition curve with a large enough effect; inconclusive = small, poorly fitted or top-dose-only effect; inactive = no such curve, though single readings can be large or run the other way; note: potency is the fitted concentration of half-maximal effect; % is set by controls: 0 for no effect and ±100 for the full control effect; nearly all actives have a fitted effect of over 20% in size
# Target sequence (P02791 2-175 limits assumed): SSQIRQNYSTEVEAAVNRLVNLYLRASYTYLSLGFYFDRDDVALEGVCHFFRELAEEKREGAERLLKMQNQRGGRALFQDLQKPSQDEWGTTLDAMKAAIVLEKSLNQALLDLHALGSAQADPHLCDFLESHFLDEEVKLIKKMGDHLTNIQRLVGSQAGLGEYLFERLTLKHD
#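 Horse-spleen apoferritin (10 uM) in 50% saturated 1-aminoanthracene in PBS was incubated 10 min at room temperature with compound. Fluorescence (ex 380, em 535 nm) was normalized to free and bound 1-AMA, with concentration-response fitted by a four-parameter Hill equation.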
# * = called active by the depositor; ? = inconclusive; . = not tested or not shown.
SMILES,D2 ag-1,D2 ag-2,D2 PAM-1,D2 antagonist,D2 PAM-2,Apoferritin bind
COc1ccc(Cl)c(N2CCN(CCCNC(=O)Nc3ccc(C)cc3)CC2)c1,3.3,-0.6,-22.7,35.6*,-23.7,-2.2%
COCCCn1c(SCc2nnc(-c3ccccc3)o2)nc2sc3c(c2c1=O)CCC3,-0.6,0.8,32.8*,-2.7,0.9,-18.8%
Cc1ccc(NC2=CC(=O)CC(c3ccco3)C2)c(N)c1 (configuration not stated),0.2,-0.3,-5.6,-10.0,-7.6,-15.7%
COc1ccc(/C=C2\SC(=S)N(CCC(=O)N(CCO)Cc3ccccc3)C2=O)cc1OC,-1.7,1.9,3.5,-1.3,-10.7,-11.7%
O=C(CCc1ccccc1)N1N=C(c2ccncc2)CC1(O)C(F)(F)F (configuration not stated),-2.3,-0.1,3.0,-0.9,-4.4,-4.6%
O=C(Cc1ccccc1[N+](=O)[O-])NCc1ccc(Cl)cc1,-1.4,-1.2,13.3,-6.5,3.0,-11.5%
CC(C)(C)c1ccc2c(c1)OC(C(=O)N/N=C\c1ccccn1)CO2 (configuration not stated),1.5,0.6,21.1,13.1,0.0,-23.3%
COc1ccccc1S(=O)(=O)Nc1ccc(S(=O)(=O)Nc2nccs2)cc1,-3.5,-0.3,4.3,-22.1,0.0,.
CC(C)(C)OC(=O)C[C@H]1C/C=C\C[C@@H](CC(=O)N(CCO)Cc2ccccc2)C(=O)N[C@@H](c2ccccc2)COC1=O,-1.1,.,.,.,-27.8,.
N#CCCSC(=S)C1CCCC1=N (configuration not stated),-3.6,.,.,.,-5.7,.
c1ccc2c(c1)nc1n2CC2CON(C3CCCCC3)C12 (configuration not stated),-2.5,0.1,-4.3,37.0*,-13.0,-3.6%
O=C(O)/C=C/c1ccc(-c2cccc(C(F)(F)F)c2)o1,-4.5,-0.5,42.8*,-5.0,1.4,-13.1%
Cc1ccc2nc(N3C(=O)C(O)=C(C(=O)c4ccco4)C3c3ccc(C)o3)sc2c1 (configuration not stated),-7.5,-1.2,10.8,31.0*,-1.9,-17.6%
CCN1C(=O)/C(=C/C=C2/Sc3ccc4ccccc4c3N2CCO)SC1=S,-1.9,-0.1,-1.4,6.2,-4.3,-7.6%
COc1ccc(NC(=O)NCCN2CCN(c3cc(OC)ccc3OC)CC2)cc1,-2.9,-0.1,-7.8,-8.0,-2.8,-3.0%
CCOC(=O)C1C(=O)NC(c2ccccc2)=NC1c1cccc(Br)c1 (configuration not stated),-1.0,0.0,8.5,55.2*,-2.0,-16.1%
Cc1oc(-c2ccccc2F)nc1CN1CCC(C(=O)NCCc2ccccc2)CC1,.,1.7,-5.7,.,.,-4.0%
Cc1nn(C)c(Sc2ccccc2N)c1[N+](=O)[O-],44.5*,0.1,1.1,-8.8,0.6,?
Cc1cc(NNC(=O)c2ccccc2)nc(NNC(=O)c2ccccc2)n1,8.6,0.2,-22.8,34.0*,2.3,-12.6%
COc1ccccc1CNC(=O)C1=C(C)C(=O)OC12CCC(C)CC2 (configuration not stated),-3.4,-0.2,-0.4,47.4*,-1.2,-9.7%
O=c1c(/C=C(\O)c2ccc(F)cc2)nc2ccccc2n1-c1ccccc1,-7.2,44.0*,-9.9,4.2,-16.3,-8.4%
COc1cc(/C=C2\SC(=O)N(Cc3ccc(F)cc3)C2=O)cc([N+](=O)[O-])c1O,-2.5,-1.8,3.2,31.5*,-0.9,-4.7%
COc1ccccc1CN1CCN(Cc2ccc3ccccc3c2)CC1,-8.1,1.1,-28.5,67.7*,-9.9,9.4%
[S-]C(=Nc1ccc(Cl)cc1)N[n+]1ccccc1,-8.1,-2.4,13.3,61.9*,-4.7,4.4%
N#Cc1c(-c2ccccc2)nc(SCc2cccc(Cl)c2)[nH]c1=O,1.7,-1.4,0.3,30.4*,0.9,-11.8%
SMILES,D2 ag-1,D2 ag-2,D2 PAM-1,D2 antagonist,D2 PAM-2,Apoferritin bind
COc1ccc(-c2nn(C)c(=O)c3ccccc23)cc1CNC(=O)c1ccco1,-3.2,0.9,-7.0,8.7,-15.4,-11.9%
Cc1ccc(S(=O)(=O)N(C)C)cc1NC(=S)N(CCC#N)Cc1cccnc1,-4.6,-0.1,-13.1,43.5*,-15.8,-1.0%
CN(C)c1nc2n(c(=O)n1)C(C#N)CS2 (configuration not stated),-0.6,0.0,6.3,33.5*,2.3,12.0%
CCn1c(SCC(=O)NCC2CCCO2)nnc1-c1ccc(Cl)cc1 (configuration not stated),-3.5,1.8,-9.5,8.4,-5.0,-2.6%
Cc1ccc(S(=O)(=O)N2CCOCC2)cc1NC(=O)CSc1ncccn1,-1.6,2.1,-13.1,8.6,3.2,.
COc1ccccc1NC(=O)c1nnn(CC(=O)Nc2cccc(SC)c2)c1N,-2.4,-1.3,35.4*,-5.6,-11.3,-2.0%
CN(C)c1ccc(/C=N/NC(=O)CNC(=O)c2ccc3c(c2)OCCO3)cc1,-3.4,-0.1,-1.0,10.4,-6.4,?
CCOc1cc(C2c3c(oc4ccccc4c3=O)C(=O)N2c2nccs2)ccc1O (configuration not stated),-1.5,-0.6,1.8,-10.4,-5.0,-3.9%
Cc1ccc(N2CCN(CC(O)COc3cccc4ccccc34)CC2)cc1 (configuration not stated),8.8,-2.0,-18.5,-28.5,-50.0,-3.1%
CCC1CCCCN1C(=O)COc1cc(=O)n(C)c2ccccc12 (configuration not stated),-1.9,1.5,-4.5,-16.3,0.1,-10.1%
N/C(Cc1cccc2ccccc12)=N\OC(=O)COc1ccccc1,4.8,-0.2,2.1,2.6,15.0,-7.4%
O=C1CC(N2CCN(c3ccccc3)CC2)C(=O)N1Cc1ccc(Cl)cc1 (configuration not stated),-1.5,0.4,.,4.8,-3.7,-5.1%
CCOc1ccccc1N1CCN(Cc2cc3c(cc2[N+](=O)[O-])OCO3)CC1,-0.4,0.7,-15.0,59.6*,-24.6,-12.9%
CCOC(=O)Cn1nc(Cc2ccccc2)c2ccccc2c1=O,-5.9,0.4,42.7*,13.0,-6.7,-20.0%
Cc1ccc(CNS(=O)(=O)c2cc3c(cc2C)NC(=O)CO3)cc1,-6.4,3.6,4.8,47.5*,-2.2,-12.4%
CC1=C(C(=O)OCC2CCCO2)C(c2coc3ccc(Cl)cc3c2=O)C2=C(CCCC2=O)N1 (configuration not stated),-0.8,-0.3,22.6,0.9,-26.1,-21.2%
COc1ccccc1N1CCN(Cc2nc(N)nc(Nc3ccc(C)cc3)n2)CC1,1.2,25.6,-37.5,89.2*,-42.1,3.4%
Cc1cc(C(N)=O)c2cc(Br)ccc2n1,-2.3,0.1,38.6*,-0.8,-0.7,1.6%
